# The list is not random: actives were taken first. Their share in the collection is about 2%.
# EWS-Fli inh = EWS/Fli-driven NR0B1 reporter inhibitors, primary screen, A673 cells, NR0B1 luciferase, luminescence, MLPCN library; viability-normalised; inhibition, % at 12.6 µM; 0.67% of 350,000 active; AID 651661, 2012;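 active = mean inhibition of at least 50% after viability correction, with every replicate also passing that limit; inconclusive = mean reaches 50% but only one of two replicates passes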;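 note: firefly luciferase signal divided by Alamar Blue viability fluorescence both relative to DMSO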
# KKLEB tox = cytotoxicity in KKLEB CF airway cells, primary screen, cytotoxicity control for CF NF-kB inhibitor project, cell-based, uHTS, fluorescence assay plates; AID 602141, 2011; KKLEB CF airway cells viability, ATPlite luminescence, overnight; hits give low values; cells stimulated with P. aeruginosa culture filtrate; activity change (cytotoxicity), % at 5 µM; 0.36% of 360,000 active;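 active = corrected activity change at or below -50% at 5 µM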
# PAX8 reporter = inhibitors of PAX8-driven TPO luciferase reporter, primary screen, RMG-I cells, single concentration; SteadyGlo, 24 h; inhibition, % at 12.6 µM; 1.2% of 360,000 active;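 active = mean replicate inhibition at least 60% with every replicate also reaching 60%; inconclusive = only one of the two criteria is met; inactive = mean below 60% and not all replicates reaching 60%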;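 note: luciferase light reporting Pax8 driven TPO promoter activity; plate controls were median of neutral control wells for no effect and mitoxantrone controls for full effect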
# Shn3 inh set2 = reduction of Shn3 3'UTR firefly luciferase signal, primary screen, Schnurri-3 inhibitor project, cell-based, Clone20 osteoblasts, set 2; Clone20 osteoblast Shn3 3'UTR firefly luciferase, 24 h; inhibition, % at 12.5 µM; 0.52% of 360,000 active; AID 588674, 2011;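 active = mean inhibition of at least 75% with every replicate also reaching 75%; inconclusive = mean inhibition at least 75% but some replicate below; inactive = mean inhibition below 75%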;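 note: 0% = median of neutral control wells and 100% = pilot-screen positive control compound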
# LGR2 inh = inhibitors of bursicon-induced LGR2 CRE-luciferase signal, primary screen, cell-based, HEK293, CRE-luciferase reporter, bursicon stimulation. bursicon-stimulated, 4 h. inhibition, % at 9.99 µM. 0.35% of 380,000 active;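 active = drop in luminescence signal, shown as inhibition above about 50% in the replicate tests, limit read from the data, passing the limit was not always enough; inconclusive = probably only some replicates passing the limit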;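 note: agonist challenge used bursicon conditioned medium at about half maximal strength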
# CF NFkB inh = inhibitors of PAF-induced NF-kB signaling, primary screen, cell-based, GFP fluorescence, uHTS. inhibition, % at 5 µM. 0.86% of 360,000 active. KKLEB NF-kB-GFP reporter, GFP fluorescence overnight;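 active = at least 50% inhibition at 5 µM, scaled per plate between neutral and stimulator controls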;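 note: PAF is a Pseudomonas aeruginosa culture filtrate used as stimulus; plate controls were PAF-stimulated DMSO wells for no effect and unstimulated DMSO wells for full effect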
# * marks the source's active call; other numbers are inactive results; ? = inconclusive; nt = no result shown.
SMILES,EWS-Fli inh,KKLEB tox,PAX8 reporter,Shn3 inh set2,LGR2 inh,CF NFkB inh
Cc1ccc(S(=O)(=O)N[C@@H]2CC[C@H](CCn3cc(C4CCCC4)nn3)O[C@H]2CO)cc1,14,nt,12,nt,-7,nt
CCN(CC)CCN1C(=O)c2ccccc2NC1c1cc(OC)c(OC)c(OC)c1 (stereo unspecified),4,-3,nt,13,-9,0
Nc1cccc(-c2c[nH]c3ncc(-c4cccnc4)cc23)c1,nt,-6,nt,27,nt,80*
CC(=O)OC(C)(C)/C=C/C(=O)[C@](C)(O)C1[C@H](O)C[C@@]2(C)C3CC=C4C(C=C(O[C@@H]5O[C@H](CO)[C@@H](O)[C@H](O)[C@H]5O)C(=O)C4(C)C)[C@]3(C)C(=O)C[C@]12C (stereo partly specified),-10,-68*,102*,15,?,74*
O=c1[nH]c(-c2ccccn2)nc2sc(-c3ccccc3)cc12,12,8,89*,80,32,19
C[C@@H]1CN([C@@H](C)CO)S(=O)(=O)c2ccc(C#C[C@@H](C)O)cc2O[C@@H]1CN(C)Cc1ccc(-c2ccccc2)cc1,11,nt,77*,nt,12,nt
Cc1ccc(Nc2c(-c3ccccn3)nc3cccc(C)n23)cc1,49,-35,53,90*,33,24
Cc1ccc(NC(=O)c2cc([N+](=O)[O-])ccc2N2CCOCC2)cc1S(=O)(=O)N1CCOCC1,nt,-7,nt,6,-9,-5
C[C@@H]1CN([C@@H](C)CO)C(=O)c2cc(NC(=O)c3ccncc3)ccc2O[C@@H](C)CCCCO[C@@H]1CN(C)Cc1ccc(C(F)(F)F)cc1,18,nt,23,nt,-24,nt
Cc1ccc(COc2cccc(/C=N/NC(=O)c3nnn(-c4nonc4N)c3C)c2)cc1,nt,-50,-4,-17,-14,59*
COCC(=O)Nc1ccc2c(c1)OC[C@H](C)N(Cc1ccccn1)C[C@H](C)[C@@H](OC)CN(C)C2=O,4,nt,-4,nt,4,nt
COCC(=O)N[C@@H]1CC[C@H](CC(=O)NCc2ccc(Cl)cc2)O[C@@H]1CO,2,nt,-1,nt,-4,nt
CCCn1c(NC(=O)c2cccc(S(=O)(=O)N3CCCC3)c2)nc2ccccc21,nt,-13,74*,71,nt,74*
COc1cc(C(=O)N/N=c2/sc3ccccc3n2C)cc(OC)c1OC,8,-3,24,15,6,-5
O=C1/C(=C/c2ccncc2)SC(=S)N1C1CCS(=O)(=O)C1 (stereo unspecified),nt,-10,-44,-30,nt,65*
Cc1ccc2c(c1C)-c1c(ccc(C)c1C)C(=O)C2=O,59*,-53*,93*,54,55*,86*
Cc1ccc(C(=O)c2no[n+]([O-])c2C(=O)c2ccc(C)cc2)cc1,?,-76*,7,20,-14,100*
O=C(NC[C@H]1[C@@H](c2ccccc2)[C@@H](CO)N1CC1CCCC1)c1ccncc1,5,nt,7,nt,1,nt
N#C[C@@H]1[C@@H](c2ccc(-c3ccccc3)cc2)[C@@H](CO)N1C(=O)Cc1ccncc1,-11,nt,68*,nt,-4,nt
Cc1cnc(N2C(=O)c3ccc([N+](=O)[O-])cc3C2=O)s1,-1,-4,-9,-7,-5,0
O=C(C1CCCC1)N1CCCCN2[C@H](CO)[C@H](c3ccc(-c4cccc(F)c4)cc3)[C@@H]2C1,-2,nt,-8,nt,nt,nt
N#Cc1ccc(NC(=O)Nc2ccc(Oc3ccc(NC(=O)Nc4ccc(C#N)cc4)cc3)cc2)cc1,19,15,73*,91*,33,-11
O=C(NC(=S)Nc1ccc(CN2CCOCC2)cc1)c1ccc(-c2cccc(Cl)c2)o1,28,-5,0,34,67*,-10
COc1cc(/C=N\Nc2nc3ccccc3[nH]2)cc(OC)c1OC,nt,0,-38,51,nt,1

# Source: PubChem BioAssay
